# Laboratory results published in publication PMC7862700, “An all-to-all approach to the identification of sequence-specific readers for epigenetic DNA modifications on cytosine”.
# How the values were obtained:
# Test in all cases: DAPPL (digital affinity profiling via proximity ligation, sequencing); 10 mM Tris-HCl pH 7.5, 50 mM NaCl, 1 mM DTT, 4% glycerol, room temperature, 30 min; GST-TFs on glutathione beads, 16-mer random dsDNA library, 0.1% formaldehyde crosslink after washing; high values mean tight binding
# [1] = target: T1, FEV (Homo sapiens, UniProt Q99581 1-238); conditions: protein: recombinant; tags: N-terminal GST; dsDNA, one strand shown
# T1 sequence: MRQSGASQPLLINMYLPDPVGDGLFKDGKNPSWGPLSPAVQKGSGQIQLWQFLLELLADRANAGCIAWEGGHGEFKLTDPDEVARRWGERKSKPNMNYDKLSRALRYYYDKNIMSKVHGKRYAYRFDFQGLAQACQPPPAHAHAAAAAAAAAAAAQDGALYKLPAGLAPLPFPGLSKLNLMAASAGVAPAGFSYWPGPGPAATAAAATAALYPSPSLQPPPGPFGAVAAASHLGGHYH
# Method in brief: (§1)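 After expression in yeast as GST fusions, human transcription factors were bound to glutathione beads, DNA-barcoded and mixed with a tag-only sample. The pools were incubated with 200 nmole of a 16-mer random double-stranded DNA library in Tris/NaCl/DTT/glycerol buffer (30 min, room temperature), washed and crosslinked with 0.1% formaldehyde. Proximity ligation with BsaI/T4 ligase ran for 1 h at 37 °C, before PCR amplification and sequencing on an Illumina NextSeq500. Binding signal is a hexamer's read frequency for a factor divided by its frequency for the tag-only sample.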
# [2] = target: ETV5 (Homo sapiens, UniProt P41161 1-510); conditions: protein: recombinant; tags: N-terminal GST; dsDNA, one strand shown
# Method in brief: as §1
# [3] = target: HSF1 (Homo sapiens, UniProt Q00613 1-529); conditions: protein: recombinant; tags: N-terminal GST; chain copies: 3; dsDNA, one strand shown
# Method in brief: as §1
# [4] = target: T2, SPIC (Homo sapiens, UniProt Q8N5J4 1-248); conditions: protein: recombinant; tags: N-terminal GST; dsDNA, one strand shown
# T2 sequence: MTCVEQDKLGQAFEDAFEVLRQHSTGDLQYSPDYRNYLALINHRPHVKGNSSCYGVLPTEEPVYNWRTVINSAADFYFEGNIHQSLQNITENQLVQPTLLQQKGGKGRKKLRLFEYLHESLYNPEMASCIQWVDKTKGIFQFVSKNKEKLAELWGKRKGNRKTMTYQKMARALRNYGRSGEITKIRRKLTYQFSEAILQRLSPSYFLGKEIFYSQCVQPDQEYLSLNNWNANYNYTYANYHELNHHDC
# Method in brief: as §1
# [5] = target: ELF4 (Homo sapiens, UniProt Q99607 1-663); conditions: protein: recombinant; tags: N-terminal GST; dsDNA, one strand shown
# Method in brief: as §1
# [6] = target: T3, ELK4 (Homo sapiens, UniProt P28324-2 1-405); conditions: protein: recombinant; tags: N-terminal GST; dsDNA, one strand shown
# T3 sequence: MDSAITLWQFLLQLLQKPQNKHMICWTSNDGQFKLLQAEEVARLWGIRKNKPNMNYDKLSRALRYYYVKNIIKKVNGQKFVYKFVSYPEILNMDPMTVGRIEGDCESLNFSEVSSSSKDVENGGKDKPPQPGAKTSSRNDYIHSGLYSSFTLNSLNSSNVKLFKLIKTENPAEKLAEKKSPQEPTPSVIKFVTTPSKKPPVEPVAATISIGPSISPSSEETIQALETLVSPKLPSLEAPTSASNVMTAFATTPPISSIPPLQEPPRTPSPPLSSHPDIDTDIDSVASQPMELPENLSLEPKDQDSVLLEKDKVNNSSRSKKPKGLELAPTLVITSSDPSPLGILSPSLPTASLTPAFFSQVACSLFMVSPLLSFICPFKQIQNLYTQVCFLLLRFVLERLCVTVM
# Method in brief: as §1
# [7] = target: T4, ETV2 (Homo sapiens, UniProt O00321 1-342); conditions: protein: recombinant; tags: N-terminal GST; dsDNA, one strand shown
# T4 sequence: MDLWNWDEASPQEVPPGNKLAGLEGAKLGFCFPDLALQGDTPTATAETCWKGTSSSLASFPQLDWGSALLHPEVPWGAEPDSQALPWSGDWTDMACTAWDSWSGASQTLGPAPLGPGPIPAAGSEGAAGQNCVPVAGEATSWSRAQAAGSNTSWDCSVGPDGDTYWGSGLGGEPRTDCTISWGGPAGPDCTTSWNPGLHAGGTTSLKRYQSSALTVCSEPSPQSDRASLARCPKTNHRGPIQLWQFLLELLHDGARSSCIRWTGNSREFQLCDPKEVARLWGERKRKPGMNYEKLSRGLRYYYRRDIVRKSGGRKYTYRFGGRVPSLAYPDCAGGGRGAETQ
# Method in brief: as §1
# [8] = target: T5, ELF3 (Homo sapiens, UniProt P78545 1-371); conditions: protein: recombinant; tags: N-terminal GST; dsDNA, one strand shown
# T5 sequence: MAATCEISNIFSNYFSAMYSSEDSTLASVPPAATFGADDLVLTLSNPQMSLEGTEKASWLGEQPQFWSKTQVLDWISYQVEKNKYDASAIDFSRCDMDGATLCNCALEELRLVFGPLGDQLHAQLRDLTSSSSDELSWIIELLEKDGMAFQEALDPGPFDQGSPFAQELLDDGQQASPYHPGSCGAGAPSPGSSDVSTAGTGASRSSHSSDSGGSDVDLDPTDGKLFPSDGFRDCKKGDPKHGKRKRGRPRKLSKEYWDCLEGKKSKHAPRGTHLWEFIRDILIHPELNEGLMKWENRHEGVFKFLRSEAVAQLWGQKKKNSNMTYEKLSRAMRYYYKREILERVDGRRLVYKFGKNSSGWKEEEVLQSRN
# Method in brief: as §1
# [9] = target: CRX (Homo sapiens, UniProt O43186 1-299); conditions: protein: recombinant; tags: N-terminal GST; dsDNA, one strand shown
# Method in brief: as §1
# [10] = target: ETV1 (Homo sapiens, UniProt P50549 1-477); conditions: protein: recombinant; tags: N-terminal GST; dsDNA, one strand shown
# Method in brief: as §1
# [11] = target: T6, ERF (Homo sapiens, UniProt P50548 1-548); conditions: protein: recombinant; tags: N-terminal GST; dsDNA, one strand shown
# T6 sequence: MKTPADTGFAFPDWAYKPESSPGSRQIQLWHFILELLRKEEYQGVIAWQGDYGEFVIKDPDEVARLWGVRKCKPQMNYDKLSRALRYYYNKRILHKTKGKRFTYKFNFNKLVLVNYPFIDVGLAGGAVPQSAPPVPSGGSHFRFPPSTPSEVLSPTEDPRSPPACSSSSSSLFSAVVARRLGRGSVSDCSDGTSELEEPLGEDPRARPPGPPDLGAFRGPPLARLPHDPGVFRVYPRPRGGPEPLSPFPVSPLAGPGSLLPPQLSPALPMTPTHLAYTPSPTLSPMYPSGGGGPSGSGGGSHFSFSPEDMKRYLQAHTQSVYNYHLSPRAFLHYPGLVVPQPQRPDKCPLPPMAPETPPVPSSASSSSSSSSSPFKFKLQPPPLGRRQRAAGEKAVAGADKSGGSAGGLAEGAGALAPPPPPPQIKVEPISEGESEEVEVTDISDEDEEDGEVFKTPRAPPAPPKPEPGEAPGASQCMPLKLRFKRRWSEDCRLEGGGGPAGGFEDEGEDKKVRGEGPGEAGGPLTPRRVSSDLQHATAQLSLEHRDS
# Method in brief: as §1
# [12] = target: T7, ETV3L (Homo sapiens, UniProt Q6ZN32 1-361); conditions: protein: recombinant; tags: N-terminal GST; dsDNA, one strand shown
# T7 sequence: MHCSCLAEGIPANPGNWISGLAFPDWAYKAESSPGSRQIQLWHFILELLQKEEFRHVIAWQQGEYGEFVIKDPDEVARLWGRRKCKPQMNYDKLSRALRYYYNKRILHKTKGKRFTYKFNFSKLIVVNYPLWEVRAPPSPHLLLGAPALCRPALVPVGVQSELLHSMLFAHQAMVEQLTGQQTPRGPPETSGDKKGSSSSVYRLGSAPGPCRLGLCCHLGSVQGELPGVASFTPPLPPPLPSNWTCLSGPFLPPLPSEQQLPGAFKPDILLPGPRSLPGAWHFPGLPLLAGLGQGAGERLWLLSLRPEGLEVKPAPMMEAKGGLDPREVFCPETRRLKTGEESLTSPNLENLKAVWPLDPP
# Method in brief: as §1
# [13] = target: T8, ETS2 (Homo sapiens, UniProt P15036 1-469); conditions: protein: recombinant; tags: N-terminal GST; dsDNA, one strand shown
# T8 sequence: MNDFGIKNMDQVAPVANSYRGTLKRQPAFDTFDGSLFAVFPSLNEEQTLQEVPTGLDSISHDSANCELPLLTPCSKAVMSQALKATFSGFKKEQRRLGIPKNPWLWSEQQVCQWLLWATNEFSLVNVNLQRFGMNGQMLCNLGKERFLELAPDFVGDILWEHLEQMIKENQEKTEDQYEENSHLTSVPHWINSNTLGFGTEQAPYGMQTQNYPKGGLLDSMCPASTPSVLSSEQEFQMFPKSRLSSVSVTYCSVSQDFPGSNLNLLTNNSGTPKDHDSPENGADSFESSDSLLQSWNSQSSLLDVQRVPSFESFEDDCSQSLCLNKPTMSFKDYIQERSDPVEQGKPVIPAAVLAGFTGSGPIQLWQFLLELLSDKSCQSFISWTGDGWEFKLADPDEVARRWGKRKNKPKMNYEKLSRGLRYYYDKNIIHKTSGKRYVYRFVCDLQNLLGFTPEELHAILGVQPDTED
# Method in brief: as §1
# [14] = target: T9, SPDEF (Homo sapiens, UniProt O95238 1-335); conditions: protein: recombinant; tags: N-terminal GST; dsDNA, one strand shown
# T9 sequence: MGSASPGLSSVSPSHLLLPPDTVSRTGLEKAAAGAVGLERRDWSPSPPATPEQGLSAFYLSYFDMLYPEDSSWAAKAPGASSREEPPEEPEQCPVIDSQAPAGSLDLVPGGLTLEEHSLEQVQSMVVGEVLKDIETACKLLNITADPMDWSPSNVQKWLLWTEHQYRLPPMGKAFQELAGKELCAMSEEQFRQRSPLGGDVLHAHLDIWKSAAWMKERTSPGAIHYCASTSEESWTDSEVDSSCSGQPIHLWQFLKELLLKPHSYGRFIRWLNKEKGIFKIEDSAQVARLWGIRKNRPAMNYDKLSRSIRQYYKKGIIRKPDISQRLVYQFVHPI
# Method in brief: as §1
# [15] = target: T10, ETV7 (Homo sapiens, UniProt Q9Y603 1-341); conditions: protein: recombinant; tags: N-terminal GST; dsDNA, one strand shown
# T10 sequence: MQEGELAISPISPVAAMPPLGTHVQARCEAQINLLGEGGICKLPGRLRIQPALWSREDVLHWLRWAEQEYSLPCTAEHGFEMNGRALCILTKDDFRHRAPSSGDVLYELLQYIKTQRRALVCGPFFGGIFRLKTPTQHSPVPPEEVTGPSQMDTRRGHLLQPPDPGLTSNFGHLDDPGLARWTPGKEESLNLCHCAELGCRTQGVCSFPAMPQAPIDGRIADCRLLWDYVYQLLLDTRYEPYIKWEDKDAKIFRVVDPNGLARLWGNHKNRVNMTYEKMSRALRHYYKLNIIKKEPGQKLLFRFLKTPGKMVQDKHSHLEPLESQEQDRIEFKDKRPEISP
# Method in brief: as §1
# [16] = target: T11, ELF5 (Homo sapiens, UniProt Q9UKW6-2 1-255); conditions: protein: recombinant; tags: N-terminal GST; dsDNA, one strand shown
# T11 sequence: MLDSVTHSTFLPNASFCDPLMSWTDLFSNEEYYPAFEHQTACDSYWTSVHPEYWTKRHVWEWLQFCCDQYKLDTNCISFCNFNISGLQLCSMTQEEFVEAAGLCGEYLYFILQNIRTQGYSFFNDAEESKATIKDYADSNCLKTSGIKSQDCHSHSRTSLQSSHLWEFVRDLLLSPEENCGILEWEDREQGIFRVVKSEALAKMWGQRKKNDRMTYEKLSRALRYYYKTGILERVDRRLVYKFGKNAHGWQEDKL
# Method in brief: as §1
# [17] = target: T12, ETV3 (Homo sapiens, UniProt P41162-2 1-143); conditions: protein: recombinant; tags: N-terminal GST; dsDNA, one strand shown
# T12 sequence: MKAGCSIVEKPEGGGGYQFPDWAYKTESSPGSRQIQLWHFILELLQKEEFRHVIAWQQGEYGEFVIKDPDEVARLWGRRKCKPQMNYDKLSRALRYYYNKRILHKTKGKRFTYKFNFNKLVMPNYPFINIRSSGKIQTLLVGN
# Method in brief: as §1
# [18] = target: ETV6 (Homo sapiens, UniProt P41212 1-452); conditions: protein: recombinant; tags: N-terminal GST; dsDNA, one strand shown
# Method in brief: as §1
# ETV5, sequence (P41161 whole entry): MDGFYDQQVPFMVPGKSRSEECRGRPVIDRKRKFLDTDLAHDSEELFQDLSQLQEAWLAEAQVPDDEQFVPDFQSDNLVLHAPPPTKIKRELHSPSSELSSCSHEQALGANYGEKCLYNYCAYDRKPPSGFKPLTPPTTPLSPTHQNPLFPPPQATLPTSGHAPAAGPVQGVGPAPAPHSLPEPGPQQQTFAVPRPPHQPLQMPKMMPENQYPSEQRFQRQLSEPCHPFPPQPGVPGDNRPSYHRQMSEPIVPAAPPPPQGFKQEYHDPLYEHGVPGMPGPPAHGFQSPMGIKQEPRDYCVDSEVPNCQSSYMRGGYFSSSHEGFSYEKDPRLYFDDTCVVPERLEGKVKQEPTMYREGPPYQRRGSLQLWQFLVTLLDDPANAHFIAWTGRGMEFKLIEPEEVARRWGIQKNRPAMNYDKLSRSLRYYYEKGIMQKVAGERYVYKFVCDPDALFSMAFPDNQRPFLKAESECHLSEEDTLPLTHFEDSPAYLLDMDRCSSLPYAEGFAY
# ETV6, sequence (P41212 whole entry): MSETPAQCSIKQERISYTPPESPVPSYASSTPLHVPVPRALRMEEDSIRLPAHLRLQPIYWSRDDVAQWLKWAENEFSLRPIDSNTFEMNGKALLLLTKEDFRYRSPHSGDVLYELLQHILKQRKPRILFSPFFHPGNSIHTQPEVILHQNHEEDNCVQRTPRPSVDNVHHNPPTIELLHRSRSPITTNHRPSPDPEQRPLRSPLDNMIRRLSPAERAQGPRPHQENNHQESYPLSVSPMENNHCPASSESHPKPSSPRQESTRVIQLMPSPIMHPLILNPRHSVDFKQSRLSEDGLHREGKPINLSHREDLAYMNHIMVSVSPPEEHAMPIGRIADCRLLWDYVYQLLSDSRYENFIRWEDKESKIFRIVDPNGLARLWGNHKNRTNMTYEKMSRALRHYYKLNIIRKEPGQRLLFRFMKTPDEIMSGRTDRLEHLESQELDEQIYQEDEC
# CRX, sequence (O43186 whole entry): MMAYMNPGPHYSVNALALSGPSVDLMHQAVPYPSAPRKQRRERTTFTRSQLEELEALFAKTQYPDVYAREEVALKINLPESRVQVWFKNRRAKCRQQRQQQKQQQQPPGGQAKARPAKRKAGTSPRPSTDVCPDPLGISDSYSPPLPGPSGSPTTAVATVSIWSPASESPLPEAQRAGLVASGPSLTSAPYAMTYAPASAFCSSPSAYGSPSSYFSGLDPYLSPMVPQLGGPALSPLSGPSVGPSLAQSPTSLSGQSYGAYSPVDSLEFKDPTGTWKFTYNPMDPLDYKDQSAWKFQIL
# ETV1, sequence (P50549 whole entry): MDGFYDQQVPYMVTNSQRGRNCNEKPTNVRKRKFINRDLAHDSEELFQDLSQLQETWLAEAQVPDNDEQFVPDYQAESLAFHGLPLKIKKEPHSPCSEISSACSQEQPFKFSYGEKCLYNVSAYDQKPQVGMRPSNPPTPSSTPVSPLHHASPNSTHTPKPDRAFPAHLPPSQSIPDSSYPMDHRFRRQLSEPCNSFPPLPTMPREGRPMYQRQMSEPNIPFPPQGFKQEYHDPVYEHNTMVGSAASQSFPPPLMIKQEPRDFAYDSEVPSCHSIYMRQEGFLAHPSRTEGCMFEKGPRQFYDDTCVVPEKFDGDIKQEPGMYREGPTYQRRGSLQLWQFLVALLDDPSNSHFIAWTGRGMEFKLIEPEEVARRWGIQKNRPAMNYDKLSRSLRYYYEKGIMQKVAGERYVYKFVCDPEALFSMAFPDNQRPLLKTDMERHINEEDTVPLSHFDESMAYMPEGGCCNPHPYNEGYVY
# HSF1, sequence (Q00613 whole entry): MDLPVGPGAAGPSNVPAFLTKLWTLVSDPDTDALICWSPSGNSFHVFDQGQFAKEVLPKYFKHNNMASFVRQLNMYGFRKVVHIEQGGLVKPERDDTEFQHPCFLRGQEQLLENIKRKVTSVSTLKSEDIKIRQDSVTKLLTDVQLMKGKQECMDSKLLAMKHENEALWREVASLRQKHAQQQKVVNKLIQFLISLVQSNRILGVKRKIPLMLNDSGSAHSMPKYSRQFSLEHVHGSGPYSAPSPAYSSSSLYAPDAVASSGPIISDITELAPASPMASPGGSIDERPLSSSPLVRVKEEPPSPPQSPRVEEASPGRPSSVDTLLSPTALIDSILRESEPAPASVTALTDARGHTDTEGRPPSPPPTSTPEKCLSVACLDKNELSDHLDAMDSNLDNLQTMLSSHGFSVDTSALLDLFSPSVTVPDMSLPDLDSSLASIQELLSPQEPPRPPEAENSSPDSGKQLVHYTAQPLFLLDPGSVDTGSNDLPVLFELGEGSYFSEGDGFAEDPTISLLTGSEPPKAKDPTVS
# ELF4, sequence (Q99607 whole entry): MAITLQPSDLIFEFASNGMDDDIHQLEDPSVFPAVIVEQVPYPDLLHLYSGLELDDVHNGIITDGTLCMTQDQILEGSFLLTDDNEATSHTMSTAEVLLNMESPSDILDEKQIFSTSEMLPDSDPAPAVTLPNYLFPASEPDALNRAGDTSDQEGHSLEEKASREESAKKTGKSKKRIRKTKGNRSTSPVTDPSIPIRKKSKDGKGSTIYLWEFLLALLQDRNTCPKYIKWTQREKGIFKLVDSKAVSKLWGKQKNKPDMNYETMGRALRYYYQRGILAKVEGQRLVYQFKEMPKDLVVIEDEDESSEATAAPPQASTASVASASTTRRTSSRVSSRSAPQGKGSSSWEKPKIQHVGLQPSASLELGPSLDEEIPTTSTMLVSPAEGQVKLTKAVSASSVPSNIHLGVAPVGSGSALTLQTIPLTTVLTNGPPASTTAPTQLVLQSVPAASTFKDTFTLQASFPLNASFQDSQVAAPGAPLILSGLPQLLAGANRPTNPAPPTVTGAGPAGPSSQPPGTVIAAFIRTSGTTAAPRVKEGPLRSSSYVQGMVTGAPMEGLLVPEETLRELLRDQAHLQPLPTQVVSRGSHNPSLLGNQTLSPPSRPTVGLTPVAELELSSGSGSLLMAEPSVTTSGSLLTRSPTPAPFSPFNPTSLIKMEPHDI
sequence,measurement,setting,value
TACTCA,binding signal,[1],"1.24 fold enrichment (6-mer frequency, TF over GST control)"
same,binding signal,[2],"1.17 fold enrichment (6-mer frequency, TF over GST control)"
same,binding signal,[3],"1.12 fold enrichment (6-mer frequency, TF over GST control)"
same,binding signal,[4],"1.19 fold enrichment (6-mer frequency, TF over GST control)"
same,binding signal,[5],"1.23 fold enrichment (6-mer frequency, TF over GST control)"
same,binding signal,[6],"1.13 fold enrichment (6-mer frequency, TF over GST control)"
same,binding signal,[7],"1.17 fold enrichment (6-mer frequency, TF over GST control)"
same,binding signal,[8],"1.22 fold enrichment (6-mer frequency, TF over GST control)"
same,binding signal,[9],"1.26 fold enrichment (6-mer frequency, TF over GST control)"
same,binding signal,[10],"1.19 fold enrichment (6-mer frequency, TF over GST control)"
same,binding signal,[11],"1.14 fold enrichment (6-mer frequency, TF over GST control)"
same,binding signal,[12],"1.23 fold enrichment (6-mer frequency, TF over GST control)"
same,binding signal,[13],"1.19 fold enrichment (6-mer frequency, TF over GST control)"
same,binding signal,[14],"1.18 fold enrichment (6-mer frequency, TF over GST control)"
same,binding signal,[15],"1.06 fold enrichment (6-mer frequency, TF over GST control)"
same,binding signal,[16],"1.18 fold enrichment (6-mer frequency, TF over GST control)"
same,binding signal,[17],"1.14 fold enrichment (6-mer frequency, TF over GST control)"
same,binding signal,[18],"1.22 fold enrichment (6-mer frequency, TF over GST control)"
